In PubChem BioAssay (NCI):
Values joined by “and” are separate entries in the source; they are usually repeats but may differ in a detail not shown here. Equal values may be shown once. This is part of a sample that, as a whole, favours compounds with a hit. Of some 83,000 tested, about 20% had one in any assay.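 Activity criterion: percent growth below 10, measured after cells in 96-well plates were exposed to a single compound concentration for 48 hours.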 Values without a mark were called inactive. Active and inactive are the calls of the source.

System: HL-60(TB) leukemia
Assay: NCI-60 one-dose screen, 48 h (100 = growth as untreated, 0 = no growth, -100 = all killed)
Conditions: 10 µM unless noted

SMILES	growth
N#Cc1cnc(NCCc2ccncc2)nc1-n1cnc2ccccc21	37.7%
OCC1OC(n2cnc3c(=S)nc[nH]c32)C(O)C1O (stereo not given)	120% and 50.9%
Nc1nc2ncc(CCNc3ccc(C(=O)NC(CCC(=O)O)C(=O)O)cc3)nc2c(=O)[nH]1 (stereo not given)	144%
O=C(Cc1ccc(/C=C/C(=O)c2ncc[nH]2)cc1)Nc1ccccc1	7.76% (active)
COc1cc2nc(-c3ccc(C(F)(F)F)cc3)cc(OCCN3CCCC3)c2cc1OC	66.8%
COc1cc(C2CC(c3ccc(Cl)cc3)=NN2c2ccc(Cl)cc2)cc(OC)c1OC (stereo not given)	97.9%
COc1cc(NCCCCCNC(C)C)c2ncccc2c1	104% and 58.4%
CCC1S/C(=N\N=C(/C)c2ccco2)N(c2ccccc2)C1=O (stereo not given)	106%
N=C(N)c1ccc(-c2ccc(-c3ccc(Cl)cc3)s2)nc1	-39.1% (active)
COc1cc(NC(=O)Nc2cnc(Nc3ccc(N4CCOCC4)cc3)nc2Oc2cccc(OC)c2)cc(OC)c1	22.8%
NC(=S)c1csc(CCNC(=O)c2ccccc2)n1	89%
COc1ccc(-c2c3c(N)c4c(nc3nc3c2c(C)nn3-c2ccccc2)CCCCC4)cc1	49.3%
N#Cc1c(-c2ccc(Cl)cc2)nc(SCC(=O)NC2=NN=C(c3ccccc3)CS2)[nH]c1=O	4.11% (active)
Nc1cccc(NC(=O)C(=O)Nc2cccc(N)c2)c1	97.5%
CCCNc1nc(SC)nc(-c2cccc(N)c2)c1C#N	98.9%
OCC1C2C=CC(C2)C1CO (stereo not given)	87.5%
Clc1ccc2c(c1)N(c1ncnc3ccc(-c4cnc5[nH]ncc5c4)cc13)CC2	34.5%
CCN(CC)c1cc(C)c2cc(NC(=O)c3cccc(OC)c3)ccc2n1	84.7%
NC(N)=Nc1nc2ccccc2o1	124%
O=C(/C=C/c1cccs1)c1ccc(Cl)nc1	100%

SMILES	growth
CC1=CC[C@@H]2C(C)(C)[C@@H](O)CC[C@@]2(C)[C@@H]1COc1ccc2ccc(=O)oc2c1	76.7%
O=C(CN1CCOCC1)Nc1ccc(-c2nc3ccccc3s2)cc1	101%
Nc1c(C(=O)Nc2ccccc2)sc2nc3c(cc12)CCCCC3	10.4%
Cc1cnc(C(=O)NNc2nc3sc4c(c3c(=O)n2C)C(C)CCC4)cn1 (stereo not given)	-32.3% (active)
C=CCc1cc(C(C)=O)cc(OC)c1O	71.1%
CCC(CC)C(=O)OC(C)COc1ccc(C(C)(C)C)cc1 (stereo not given)	104%
COc1ccc2c(c1)OC1=C(C(=O)OC1)C2c1cc(OC)c2c(c1)OCCO2 (stereo not given)	-29.2% (active)
CC12CCCCC1C(C(N)=O)C(=O)O2 (stereo not given)	102%
O=C(c1ccccc1)C1C(=O)N2C(=S)N(c3ccccc3)C(=O)C2C1c1ccc(Cl)cc1 (stereo not given)	100%
COc1ccc(COC=O)cc1	103%
COC(=O)/C(CCC=C(C)C)=C1\[C@@H](OC(C)=O)C[C@@]2(C)[C@H]1C[C@@H](O)[C@H]1[C@@]3(C)CC[C@H](NC(=O)c4cnccn4)[C@@H](C)[C@@H]3CC[C@@]12C	99.5%
COc1ccc(/C=C2\COc3ccc(O)cc3C2=O)c(OC)c1OC	12.7%
Cc1sc2nc3[nH]/c(=C\c4ccc(Cl)cc4)c(=O)n3c(=O)c2c1C	92.8%
NS(=O)(=O)N(c1cc(C(F)(F)F)cc(C(F)(F)F)c1)C1CCN(Cc2ccc(C(F)(F)F)cc2)CC1	37.3%
COc1cccc(-c2nn(-c3ccccc3)cc2-c2ccnc(NCCNC(=O)Nc3ccc(Cl)c(Cl)c3)c2)c1	0.89% (active)
CCCCC(=O)c1ccco1	103%
COc1ccc(-c2cnc(N)nc2-c2ccc(OC)cc2O)cc1	79%
NNC(=O)Nc1ccccc1	102%
CN1CCN(CC(=O)N(C)c2ccc(N=C(c3ccccc3)c3c(O)[nH]c4ccc(C#N)cc34)cc2)CC1	14.9%
Cc1cccc(Cl)c1NC(=O)c1ccc2nc(NC(=O)NC3CC(C)(C)NC(C)(C)C3)sc2c1	110%
